Activity calls are given as the source filed them. Rule for the calls: active = hit-call score of the fitted dose curve at least 0.9, where 1 is the maximum; inactive = score below 0.9.
Assay: BSK_LPS_SRB: Viability Assessment in the BioMAP Diversity Plus: LPS Assay (AID 2283079);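 note: measured one day after compound addition; fitted in both directions against DMSO so loss or gain of signal counts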
Conditions: primary human HUVEC with PBMC
Procedure: BSK_LPS is a cell-based, multiplexed-readout assay that uses umbilical vein endothelium and peripheral blood mononuclear cells, a human vascular primary cell co-culture, with measurements taken at 24 hours after chemical dosing in a 96-well plate.BSK_LPS_SRB is an assay component measured in the BSK_LPS assay. It measures 0.1% sulforhodamine related to cell death using Sulforhodamine staining technology.Data from the assay component BSK_LPS_SRB was analyzed into 1 assay endpoint. This assay endpoint, BSK_LPS_SRB, was analyzed with bidirectional fitting relative to DMSO as the negative control and baseline of activity. Using a type of viability reporter, gain or loss-of-signal activity can be used to understand changes in the signaling. Furthermore, this assay endpoint can be referred to as a primary readout, because this assay has produced multiple assay endpoints where this one serves a signaling function. To generalize the intended target to other relatable targets, this assay endpoint is annotated to the cell morphology intended target family, where the subfamily is cell conformation.
The levels of cell surface (or secreted, indicated by the prefix "s") biomarker endpoints were measured by ELISA. Overt cytotoxicity to cells in confluent adherent cultures (all systems other than the BT system) was assessed by measuring total protein levels using sulforhodamine B (SRB) staining in parallel cultures at the time of biomarker measurements, indicated as SRB endpoints. For proliferation assays for adherent cell types, individual cell types are cultured at sub-confluence and relative cell numbers quantified by SRB staining at time points optimized for each system (48 h: 3C and CASM3C systems; 72 h: BT and HDF3CGF systems; 96 h: SAg system). SRB was performed by staining cells with 0.1% SRB after fixation with 10% TCA and reading wells at 560 nm.Viability and proliferation of PBMC (T cells) was quantified by Alamar Blue reduction for the SAg and BT systems. For PBMC viability (referred to as PBMC Cytotoxicity within the assay endpoint names), cells were plated (75,000/well in a 96-well plate) and then chemical samples added for 1 h before addition of activators, SEB and TSST-1 (20 ng/mL final concentration each). Cells were incubated for 90 h. Then, Alamar Blue (20 uL/well) (Invitrogen, Cat DAL1100) was added for 6 h, and the plates were read with a fluorescence microplate reader at 546/580 nm (excitation/emission). For PBMC proliferation, cells were plated and activated as above but incubated for only 16 h prior to addition of Alamar Blue. Plates were read after 6 h.
In the case of CCCCCc1ccc(N)cc1, the outcome is reported as “inactive”. For O=C1c2ccccc2C(=O)N1CCc1noc(-c2ccc(CN3CCCCCC3)s2)n1, the outcome was “inactive”. In the case of O=C(O)Cc1cc(I)c(Oc2ccc(O)c(I)c2)c(I)c1, the outcome is reported as “inactive”. For CC1(C)NC(=O)N(c2ccc([N+](=O)[O-])c(C(F)(F)F)c2)C1=O, the outcome was “inactive”. With CN1C(=O)N(c2ccccc2Br)Cc2cnc(Nc3ccc4c(c3)OCC(CO)O4)nc21 (stereo not given) the AC50 was 4.68 µM (active). For CC[C@H](NC(=O)c1cc(F)ccc1NS(=O)(=O)c1cccc2cccnc12)c1ccccc1, the outcome was “inactive”. With CC(=O)N1CCN(c2ccc(OC[C@H]3CO[C@](Cn4ccnc4)(c4ccc(Cl)cc4Cl)O3)cc2)CC1 the AC50 was 20 µM (active). In the case of O=C1O[C@H]([C@@H](O)CO)C(O)=C1O, the outcome is reported as “inactive”. In the case of C[C@]12CC[C@@H]3c4ccc(O)cc4CC[C@H]3[C@@H]1CCC2=O, the outcome is reported as “inactive”. With NC(=O)c1nc(-c2cccc(-c3cc(F)ccc3OCC(F)(F)C(F)(F)F)c2)n[nH]1 the AC50 was 31.6 µM (active). In the case of CCCCCCCCN(C)CCCCCCCC, the outcome is reported as “inactive”. With O=C(O)c1ccccc1C(=O)OCc1ccccc1 the outcome was “inactive”. In the case of Oc1ccccc1, the outcome is reported as “inactive”. For CCCCOC(=O)c1ccc(O)cc1, the outcome was “inactive”. In the case of O=C(O)Cn1c(=O)n(Cc2ccc(Br)cc2F)c(=O)c2ccc(Cl)cc21, the outcome is reported as “inactive”. For CC(C)(C)c1csc(-c2cc3cc(OCc4ccccc4CC(=O)O)ccc3o2)n1, the AC50 was 20.9 µM (active). In the case of O=c1[nH]sc2ccccc12, the AC50 is reported as 25.7 µM (active). In the case of Cc1ncc(CO)c(CO)c1O, the outcome is reported as “inactive”. In the case of CCCCCCCCOc1ccc(C(=O)c2ccccc2)c(O)c1, the outcome is reported as “inactive”. For CCO[Si](CCCNC(N)=O)(OCC)OCC, the outcome was “inactive”. In the case of Clc1ccccc1C(c1ccccc1)(c1ccccc1)n1ccnc1, the AC50 is reported as 23.1 µM (active). With CCN(CC)C(=O)c1cc(S(=O)(=O)Cc2ccccc2)c(N2CCC(c3ccccc3)CC2)cc1N(CC)CCN(C)C the AC50 was 10.5 µM (active). In the case of CC[C@@H]1C[C@H](N(Cc2cc(C(F)(F)F)cc(C(F)(F)F)c2)C(C)=O)c2cc(C(F)(F)F)ccc2N1C(=O)OC(C)C, the outcome is reported as “inactive”. In the case of CC(C)(c1cc(Br)c(O)c(Br)c1)c1cc(Br)c(O)c(Br)c1, the AC50 is reported as 29.8 µM (active). For O=C1CCC(C2CCCCC2)CC1, the outcome was “inactive”. In the case of O=c1ccc2ccccc2o1, the outcome is reported as “inactive”. In the case of CN(C)C(=O)C1(N2CCCCC2)CCN(CC[C@@]2(c3ccc(Cl)c(Cl)c3)CN(C(=O)c3ccccc3)CCO2)CC1, the AC50 is reported as 18.9 µM (active). In the case of CCCCOC(=O)CC(CC(=O)OCCCC)(OC(C)=O)C(=O)OCCCC, the outcome is reported as “inactive”. With Cc1oc2c(NC(=O)c3c(Cl)cccc3Cl)cccc2c1C(C)(C)O the AC50 was 26.5 µM (active). For CCCC(=O)OCCC(C)C, the outcome was “inactive”. For O=C(Nc1ccc(Cl)cc1)Nc1ccc(Cl)c(Cl)c1, the AC50 was 2.03 µM (active). With O=C=NCCCCCCN=C=O the outcome was “inactive”. With O=CCCCC=O the outcome was “inactive”. In the case of COc1ccc2cc(S(=O)(=O)N[C@H](CC(=O)N[C@H](Cc3ccc(CN4[C@H](C)CCC[C@@H]4C)cc3)C(=O)N(C)C(C)C)c3ccc4c(c3)OCO4)ccc2c1, the AC50 is reported as 15.5 µM (active). For CC(O)CC(C)(C)O (stereo not given), the outcome was “inactive”. With CCCOC(=O)c1cc(O)c(O)c(O)c1 the outcome was “inactive”. For Cc1c2ccccc2c(C)c2c1ccc1ccccc12, the AC50 was 24.8 µM (active). For Cc1cn([C@H]2C[C@H](N=[N+]=[N-])[C@@H](CO)O2)c(=O)[nH]c1=O, the outcome was “inactive”. For O=C(O)c1ccccc1-n1cc(C(=O)O)c(=O)c2cc(Nc3c(F)cc(F)cc3Cl)c(Cl)cc21, the outcome was “inactive”. In the case of Cc1ccc(C(C)C)cc1, the outcome is reported as “inactive”.

From PubChem BioAssay (EPA / NIEHS)
